Assay [1] can be described thus: qHTS profiling of the MIPE4 collection as inhibitors of Plasmodium falciparum (3D7) proliferation (AID 743344).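 Also: scaled between DMSO vehicle wells and 0.29 µM artemisinin as full inhibition.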 Particulars: P. falciparum 3D7 in erythrocytes, SYBR Green DNA fluorescence, 72 h; at 28.5 µM unless noted. In short, it runs like this:
(§1)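 Erythrocytes infected with P. falciparum (0.3% parasitemia, 2.5% hematocrit) incubated with compounds 72 h at 37 C, 5% CO2. Lysis with saponin/Triton buffer containing SYBR Green I, overnight at room temperature in the dark; DNA fluorescence (485/535 nm) normalised to 0.29 uM artemisinin and DMSO.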

Assay [2] in a line: qHTS profiling of the MIPE4 collection as inhibitors of Plasmodium falciparum (DD2) proliferation (AID 743345). Conditions: P. falciparum Dd2 in erythrocytes, SYBR Green DNA, 72 h; at 28.5 µM unless noted. In short, it runs like this: as §1
Assay [3] can be described thus: qHTS profiling of the MIPE4 collection as inhibitors of Plasmodium falciparum (DD2) proliferation (Rep 2) (AID 743346). Conditions: P. falciparum Dd2 in erythrocytes, SYBR Green DNA, 72 h; at 28.5 µM unless noted. The procedure, abridged: as §1
On the technique in general: In qHTS, concentration-response curves come from the screen itself.

Assay [4] in a line: qHTS profiling of the MIPE4 collection as inhibitors of Plasmodium falciparum (HB3) proliferation (AID 743347).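 Also: plate controls were DMSO vehicle wells for no effect and artemisinin wells for full effect.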 Conditions: P. falciparum HB3 in erythrocytes, SYBR Green DNA, 72 h; at 28.5 µM unless noted. The procedure, abridged:
as §1

Assay [5] can be described thus: High-throughput drug toxicity screening in the BPDCN cell line Gen2.2 (AID 1224824).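 Also: cells exposed to compounds for 48 h before reading.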 Conditions: Gen2.2 BPDCN cells; at 45.8 µM (top of the series) unless noted. The procedure, abridged:
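Gen2.2 cells (500/well) in phenol red-free RPMI with 10% FBS were exposed to compounds for 48 h at 37 °C, 5% CO2. Viability was read by CellTiter-Glo luminescence and normalized to DMSO (100%) and 9.2 uM bortezomib (0%).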

Assay [6] is described as follows: High-throughput drug toxicity screening in the BPDCN cell line Cal-1 (AID 1224825). Particulars: Cal-1 BPDCN cell viability, qHTS; at 45.8 µM (top of the series) unless noted. In short, it runs like this: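 500 Cal-1 cells/well, RPMI + glutamine + 10% FBS (phenol red-free); cpd added by pin tool; 48 h, 37C, 5% CO2; CTG 15 min RT, lumi read. Normalised: DMSO 100%, bortezomib 9.2 uM 0%.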

Assay [7] can be described thus: qHTS assay for measurement of the activity of small molecule inhibitors on Zika virus induced Caspase-3 activity in human iPSC derived neural progenitor cells (hNPCs) (AID 1224857; active = well fitted curve in the direction sought with a large enough effect; an effect the other way counts as inactive or inconclusive; also: nearly all actives have a fitted effect of over 65% in size; also: potency is read from the fitted curve at half-maximal effect). The procedure, abridged:
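After overnight (16–20 h) culture at 350 cells/well, hNPCs get compound, then ZIKV 2 FFU/cell one hour later. Six hours on, Caspase-Glo 3/7 is added and luminescence measured.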

A short description of assay [8]: qHTS assay for measurement of the activity of small molecule inhibitors on Zika virus induced Caspase-3 activity in human astrocytoma cells (AID 1224859; active = well fitted curve in the direction sought with a large enough effect; an effect the other way counts as inactive or inconclusive;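 also: plate controls were ZIKV-infected untreated cells for no effect and uninfected cells for full effect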). In short, it runs like this:
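Inhibition of Zika-induced caspase-3/7 activity: SNB-19 cells, 1 h compound pretreatment, ZIKV 2 FFU/cell for 6 h at 37 C, Caspase-Glo luminescence read-out.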

A short description of assay [9]: qHTS Screen of the MIPE 4.0 Collection Against Ewings Sarcoma (RDES) (AID 1259252; active = well fitted curve in the direction sought with a large enough effect; an effect the other way counts as inactive or inconclusive; also: nearly all actives have a fitted effect of over 35% in size; also: potency is read from the fitted curve at half-maximal effect). In short, it runs like this: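 CellTiter-Glo luminescence after 48 h compound exposure (titration) gave viability; percent activity used DMSO-treated cells as no inhibition and medium-only wells as full inhibition. Cells grown in RPMI/5% FBS, dosed 4 h post-seeding.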
Assay [10] can be described thus: qHTS assay for small molecule agonists of the antioxidant response element (ARE) signaling pathway measured by Nrf2-dependant transcriptional activity - cell viability counter screen (AID 720653; active = well fitted curve in the direction sought with a large enough effect in the repeat runs; an effect the other way counts as inactive or inconclusive; also: % is scaled to controls: 0 for no effect and ±100 for the full control effect). Particulars: ARE-bla HepG2 viability, CellTiter-Glo ATP luminescence, 16 h; max response: stronger effect = lower value. The procedure, abridged:
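Cytotoxicity counter screen: intracellular ATP quantified by CellTiter-Glo luminescence in the same ARE-bla HepG2 plates, after 16 h compound exposure and a 2 h beta-lactamase substrate step.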

Assay [11] in a line: qHTS assay for cell viability of HEK293 cells (AID 743288; active = well fitted curve in the direction sought with a large enough effect; an effect the other way counts as inactive or inconclusive; also: % is scaled to controls: 0 for no effect and ±100 for the full control effect; nearly all actives have a fitted effect of over 50% in size). Particulars: ATP luminescence (CellTiter-Glo), 18 h; max response: stronger effect = lower value. In short, it runs like this: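 Parental HEK293 cells were seeded at 2,000 cells/well, rested at least 5 h at 37 C, then exposed to compounds in DMSO for 18 h at 37 C. Viability was read as ATP-dependent luciferase luminescence after 30 min at room temperature.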

The nature of assay [12]: qHTS assay for cell viability of the p53RE-bla HCT-116 cell line (AID 743292; active = well fitted curve in the direction sought with a large enough effect; an effect the other way counts as inactive or inconclusive; also: % is scaled to controls: 0 for no effect and ±100 for the full control effect; nearly all actives have a fitted effect of over 55% in size). The procedure, abridged: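 Luminescent ATP quantitation (CellTiter-Glo) served as the viability read-out; reagent was added after 16 h compound exposure at 37 C and read after 30 min at room temperature. Cells: p53RE-bla HCT-116, 4,000 per well.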
Assay [13] addresses T1, Hexokinase-4 (Homo sapiens) + Glucokinase regulatory protein (Homo sapiens) (UniProt P35557+Q14397). In words: qHTS assay for inhibitors of recombinant human GCK-GKRP interaction: Diaphorase-coupled assay (AID 743205; active = well fitted curve in the direction sought with a large enough effect; an effect the other way counts as inactive or inconclusive). In short, it runs like this:
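GST-GCK (10 nM) with FLAG-GKRP (10 nM), 5 mM glucose and 0.4 mM ATP in pH 7.6 Hepes; compounds preincubated 20 min with substrate. G6PDH/diaphorase coupling converts resazurin to resorufin, read kinetically (ex 525/em 590 nm) for 30 min.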

Assay [14] concerns the target T1, Hexokinase-4 (Homo sapiens) + Glucokinase regulatory protein (Homo sapiens). The experiment in a line: qHTS assay for inhibitors of recombinant human GCK-GKRP interaction: ADP-Glo assay (AID 743206; active = well fitted curve in the direction sought with a large enough effect; an effect the other way counts as inactive or inconclusive;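 also: plate controls were DMSO plus enzyme for no effect and no enzyme for full effect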). In short, it runs like this: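 GST-GCK and FLAG-GKRP (15 nM each in the dispensed mix, with 2 uM S6P) react with 0.4 mM ATP and 5 mM glucose (final) in Hepes pH 7.6 for 60 min at room temperature. ADP is measured by ADP-Glo luminescence.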

For assay [15] the target is unchanged. In words: qHTS assay for inhibitors of recombinant human GCK-GKRP interaction: HTRF assay (AID 743207; active = well fitted curve in the direction sought with a large enough effect; an effect the other way counts as inactive or inconclusive;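 also: 0% = DMSO with GCK present and -100% = DMSO wells lacking GCK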). The procedure, abridged:
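GST-GCK and FLAG-GKRP (5 nM each) were combined with 2 uM S6P in pH 7.1 Hepes/MgCl2/KCl/DTT buffer, then compound and anti-FLAG XL665/anti-GST K antibodies were added. After 60 min at room temperature, HTRF 665/615 nm emission was read.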

These results are taken from PubChem BioAssay (NCATS).

SMILES strings stand for the structures. Values joined by “and” are separate entries in the source; they are usually repeats but may differ in a detail not shown here. Equal values may be shown once. Results filed as inconclusive are left out. Active and inactive are the calls of the source. Unless noted, no rule for the calls is given here.

T1 sequence (P35557 whole entry, looked up): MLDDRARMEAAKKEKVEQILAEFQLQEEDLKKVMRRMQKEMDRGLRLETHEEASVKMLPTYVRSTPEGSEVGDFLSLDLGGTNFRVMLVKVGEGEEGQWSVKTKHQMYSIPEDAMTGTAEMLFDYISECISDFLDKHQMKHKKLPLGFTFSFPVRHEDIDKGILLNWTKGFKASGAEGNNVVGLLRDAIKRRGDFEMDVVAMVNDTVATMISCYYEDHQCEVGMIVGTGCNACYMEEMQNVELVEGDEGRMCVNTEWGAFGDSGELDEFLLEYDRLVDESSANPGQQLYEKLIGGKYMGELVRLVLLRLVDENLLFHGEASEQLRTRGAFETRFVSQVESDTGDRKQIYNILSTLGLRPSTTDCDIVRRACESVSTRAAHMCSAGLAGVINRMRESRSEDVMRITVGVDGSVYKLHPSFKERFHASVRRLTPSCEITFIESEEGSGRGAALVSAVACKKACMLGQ
T1 sequence (Q14397 whole entry, looked up): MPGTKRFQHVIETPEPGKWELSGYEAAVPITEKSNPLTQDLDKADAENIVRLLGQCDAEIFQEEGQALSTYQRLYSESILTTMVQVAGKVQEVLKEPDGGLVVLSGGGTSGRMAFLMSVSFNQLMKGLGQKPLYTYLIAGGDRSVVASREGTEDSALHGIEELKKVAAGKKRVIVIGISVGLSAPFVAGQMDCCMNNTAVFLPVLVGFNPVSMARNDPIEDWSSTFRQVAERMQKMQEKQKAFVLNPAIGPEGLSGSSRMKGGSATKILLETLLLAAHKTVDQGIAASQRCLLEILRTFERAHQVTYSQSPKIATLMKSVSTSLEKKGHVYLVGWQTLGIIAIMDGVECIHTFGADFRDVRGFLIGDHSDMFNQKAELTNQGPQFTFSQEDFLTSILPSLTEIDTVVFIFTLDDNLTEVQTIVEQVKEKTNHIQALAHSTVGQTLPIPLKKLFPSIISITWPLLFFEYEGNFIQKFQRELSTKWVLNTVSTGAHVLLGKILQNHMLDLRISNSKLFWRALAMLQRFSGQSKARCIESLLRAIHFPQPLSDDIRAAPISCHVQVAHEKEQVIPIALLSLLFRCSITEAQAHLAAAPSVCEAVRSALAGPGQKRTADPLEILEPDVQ

`Clc1cc(Cl)cc(CNc2ncncc2-c2ccc3c(c2)OCO3)c1` returned a parasite growth, % of DMSO control in assay [1] of 18.8%. Besides, in assay [2], the parasite growth remaining, % of DMSO control (lower = more inhibition) is 47.6%. Further, in [3], the parasite growth, % of control (lower = inhibition) came to 28.4%. In [4], the growth, % of control was determined as 10.2%. Further, in assay [5], the cell viability, % of control (lower = more cytotoxic) stood at 44.1%. Also, the viability (% of control) in [6] came to 11.1%. Besides, the Potency entry in assay [7] and in assay [8] was “inactive” throughout.
In the case of `O=C(O)c1ccc(-c2c[nH]c3ncc(-c4ccccc4)cc23)cc1C1CCCC1`, in [1], the parasite growth, % of DMSO control came out at 5.48%. For the same compound, in [2], the parasite growth remaining, % of DMSO control (lower = more inhibition) worked out at 8.18%. For the same compound, the parasite growth, % of control (lower = inhibition) in [3] worked out at 9.67%. In addition, the growth, % of control in assay [4] was 3.77%. Moreover, the cell viability, % of control (lower = more cytotoxic) in assay [5] came to 116%. Moreover, the viability (% of control) in assay [6] turned out to be 73.1%. Moreover, the Potency entry in assay [7] and in [8] was “inactive” throughout.
As for `COc1ccc2c3c1OC1C[C@@H](O)C=C[C@@]31CCN(C)C2` (stereo partly drawn), in [2], the parasite growth remaining, % of DMSO control (lower = more inhibition) was found to be 100%. Also, in assay [5], the cell viability, % of control (lower = more cytotoxic) was 113%. The viability (% of control) in [6] was 96.5%. The Potency result in assay [7] and in [8] was “inactive” in each case.
In the case of `CC1(C)O[C@H]2C[C@@H]3[C@H]4CCC5=CC(=O)C=C[C@]5(C)[C@@]4(F)[C@@H](O)C[C@]3(C)[C@]2(C(=O)CO)O1`, the parasite growth, % of DMSO control in [1] was 38.4%. Moreover, in assay [2], the parasite growth remaining, % of DMSO control (lower = more inhibition) was determined as 92.5%. Besides, the parasite growth, % of control (lower = inhibition) in assay [3] came out at 65.2%. The growth, % of control in assay [4] was 69%. The cell viability, % of control (lower = more cytotoxic) in assay [5] was 37.9%. The viability (% of control) in assay [6] was 8.18%. Besides, the Potency entry in [7] and in assay [8] was “inactive” in each case.
Compound `CC=C(C)C(=O)O[C@H]1C(C)=C[C@]23C(=O)[C@@H](C=C(CO)[C@@H](O)[C@]12O)[C@H]1[C@@H](C[C@H]3C)C1(C)C` yielded a parasite growth, % of DMSO control in [1] of 18.7%. Also, the parasite growth, % of control (lower = inhibition) in [3] amounted to 28.1%. This compound gave a growth, % of control in assay [4] of 21%. Besides, the cell viability, % of control (lower = more cytotoxic) in [5] was determined as 38.4%. Also, the viability (% of control) in assay [6] turned out to be 12.7%. The Potency entry in [7] and in assay [8] was “inactive” throughout.
`COCCCCC(=NOCCN)c1ccc(C(F)(F)F)cc1` returned a parasite growth, % of DMSO control in assay [1] of 47.6%. Also, in [2], the parasite growth remaining, % of DMSO control (lower = more inhibition) was 56.9%. The same compound had a parasite growth, % of control (lower = inhibition) in assay [3] of 49%. Besides, in assay [4], the growth, % of control stood at 47.6%. Besides, in assay [5], the cell viability, % of control (lower = more cytotoxic) stood at 56%. Moreover, in assay [6], the viability (% of control) turned out to be 88.3%. Besides, the Potency entry in assay [7] and in assay [8] was “inactive” each time.
In assay [1], `COc1ccc(-c2cc(=O)c3c(O)cc(O)cc3o2)cc1O` gave a parasite growth, % of DMSO control of 30.9%. The parasite growth remaining, % of DMSO control (lower = more inhibition) in assay [2] is 44.4%. Moreover, the parasite growth, % of control (lower = inhibition) in assay [3] turned out to be 43.3%. This compound also displayed a growth, % of control in [4] of 67.5%. In addition, the cell viability, % of control (lower = more cytotoxic) in assay [5] amounted to 97.2%. For the same compound, in [6], the viability (% of control) was 16.3%. The figures for the Potency in [7] and in [9] were 18.7 µM (active) and 5.26 µM (active), respectively.
In the case of `O=c1cc(-c2ccccc2)oc2cc(O)cc(O)c12`, the figures for the max response in [10] and in assay [11] were -2.85% (inactive) and -14.1% (inactive), respectively. Besides, the Potency entry in assay [12] was “inactive”. For the same compound, the parasite growth, % of DMSO control in assay [1] came to 48.1%. Further, the parasite growth remaining, % of DMSO control (lower = more inhibition) in [2] was 89.3%. For the same compound, the parasite growth, % of control (lower = inhibition) in assay [3] came to 49.8%. Also, in assay [5], the cell viability, % of control (lower = more cytotoxic) came out at 45.9%. For the same compound, the viability (% of control) in assay [6] came out at 52.1%. In addition, the Potency in [7] was 20.9 µM (active).
Take `O=c1c(-c2ccc(O)cc2)coc2cc(O)ccc12`: the max response was -5.4% (inactive) and -12% (inactive) in assay [10]; -7.57% (inactive) and -12.8% (inactive) in assay [11]. For the same compound, the result in assay [13], in assay [14] and in assay [15] was inactive. The Potency entry in assay [12] was “inactive”. The parasite growth, % of DMSO control in assay [1] is 100%. For the same compound, the parasite growth remaining, % of DMSO control (lower = more inhibition) in assay [2] was determined as 102%. The same compound displayed a parasite growth, % of control (lower = inhibition) in assay [3] of 89.3%. The cell viability, % of control (lower = more cytotoxic) in assay [5] stood at 119%. Besides, the viability (% of control) in [6] stood at 109%. In addition, in [7], the Potency was 11.2 µM (active).
Consider `CCOC(=O)C1=C(N)Oc2ccc(Br)cc2C1C(C#N)C(=O)OCC` (stereo not drawn), for which, in assay [1], the parasite growth, % of DMSO control was determined as 91.3%. Further, the parasite growth remaining, % of DMSO control (lower = more inhibition) in assay [2] was determined as 95.8%. In assay [3], this compound displayed a parasite growth, % of control (lower = inhibition) of 93.2%. The compound also returned a growth, % of control in assay [4] of 107%. For the same compound, the cell viability, % of control (lower = more cytotoxic) in assay [5] is 3.23%. In assay [6], the viability (% of control) turned out to be 9.05%. For the same compound, the Potency result in [7] and in [8] was “inactive” throughout.
On to `O=C(CCN1CCN(C(=O)OCc2cc(Cl)cc(Cl)c2)CC1)c1ccc2[nH]c(=O)oc2c1`, for which the parasite growth, % of DMSO control in assay [1] amounted to 101%. For the same compound, the parasite growth remaining, % of DMSO control (lower = more inhibition) in [2] was determined as 103%. This compound returned a parasite growth, % of control (lower = inhibition) in [3] of 85%. Besides, the cell viability, % of control (lower = more cytotoxic) in [5] is 231%. In assay [6], the viability (% of control) is 115%. Further, the Potency in assay [7] is 20.9 µM (active). Besides, in [9], the Potency result is “inactive”.
